According to PubChem BioAssay (NCI):
Compounds without any hit were thinned out: in the full panel of roughly 79,000, 15% have a hit. Unmarked numbers belong to inactive results. Activity calls are given as the source filed them. Cut-off read from the data, not from the text of the source: active = growth inhibition above about 70%; inactive = the rest.

What was measured:
[1] = NCI Yeast Anticancer Drug Screen. Data for the rad50 strain (AID 155);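 note: 0% = growth of vehicle-only cultures of the same strain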; details: S. cerevisiae rad50 strain growth inhibition; at 50.0 µM; stronger effect = higher value
Summary of the method: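 Growth of the mutant yeast was measured after compound exposure and referenced to vehicle-treated cultures.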

[2] = NCI Yeast Anticancer Drug Screen. Data for the mec2-1 strain (AID 157); details: S. cerevisiae mec2-1 strain, at 50.0 µM, stronger effect = higher value
Summary of the method: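 Yeast mec2-1 mutant treated with compound. Readout: growth inhibition vs vehicle controls.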

[3] = NCI Yeast Anticancer Drug Screen. Data for the sgs1 mgt1 strain (AID 161);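 note: 0% = growth of cultures given vehicle only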; details: S. cerevisiae sgs1 mgt1 strain, at 50.0 µM, stronger effect = higher value
Summary of the method: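 Read-out: growth inhibition vs vehicle controls. Cells: mutant yeast strain deficient in DNA damage repair.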

[4] = NCI Yeast Anticancer Drug Screen. Data for the cln2 rad14 strain (AID 165);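 note: 0% = growth equal to vehicle treated cultures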; details: S. cerevisiae cln2 rad14 strain, at 50.0 µM, stronger effect = higher value
Summary of the method: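 cln2 rad14 yeast strain; compound exposure; growth inhibition read vs vehicle controls.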

[5] = NCI Yeast Anticancer Drug Screen. Data for the bub3 strain (AID 167); details: S. cerevisiae bub3 mutant strain, at 50.0 µM, stronger effect = higher value
Summary of the method: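 Whole-cell yeast assay. The mutant strain was incubated with compounds, and growth inhibition was determined by comparison with vehicle-treated cells.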

[6] = NCI Yeast Anticancer Drug Screen. Data for the mlh1 rad18 strain (AID 175); details: S. cerevisiae mlh1 rad18 strain growth inhibition; at 50.0 µM; stronger effect = higher value
Summary of the method: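 Yeast w/ defined DNA-repair lesions; compound exposure; growth vs vehicle controls → % inhibition.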

Compound	growth inhibition [1] [%]	growth inhibition [2] [%]	growth inhibition [3]	growth inhibition [4] [%]	growth inhibition [5] [%]	growth inhibition [6] [%]
CC(=O)Oc1ccc2c(c1)CC[C@@H]1C2[C@@H](O[N+](=O)[O-])C[C@@]2(C)C1CC[C@@H]2O (stereo partly drawn)	25.5	43.3	77.2% (active)	62	31.9	57.8
CC(C)(C)OC(=O)CNC(=O)C(CSC(c1ccccc1)c1ccccc1)NC(=O)CNC(=O)C(CCCCNC(=O)OCc1ccccc1)NC(=O)CNC(=O)C(CSC(c1ccccc1)(c1ccccc1)c1ccccc1)NC(=O)OCc1ccccc1 (stereo not drawn)	34.8	14.7	8.5%	3.8	19.3	-4.2
COC(=O)c1ccc(C(=O)OC)c(NC(=O)CC(=O)c2ccc([N+](=O)[O-])cc2)c1	46.2	18.9	51.4%	9.55	-0.5	34.8
[N-]=[N+]=NC1OC(=O)C(Cl)=C1N=P(c1ccccc1)(c1ccccc1)c1ccccc1 (stereo not drawn)	4.3	11.3	24.4%	9.6	12.1	23
CN1CCCC1c1cccnc1.O=C(O)c1ccccc1O.O=C([O-])c1ccccc1[OH2+].O=C([O-])c1ccccc1[OH2+].O=C([O-])c1ccccc1[OH2+].[Mn+2] (stereo not drawn)	1.55	-14.2	-10.3%	-29.6	-45.8	7.3
Cc1c(C#N)c2n(c1C)CCN2	-14.3	-14.1	-9.2%	-36	-5.65	-4.45
CN(C(=N)N)c1ccc(C(=O)Oc2ccc([N+](=O)[O-])cc2)cc1	14.8	12.8	29.6%	1.35	15.1	17.1
CC[N+]1(C)CCOCC1	-13.7	3.35	-8.65%	-21.9	-5.2	-8.15
O=C1OC(c2ccccc2)C=C1Nc1ccccc1 (stereo not drawn)	9.55	12.4	-3.05%	-12.1	17	9.4
OC1CCC2CCCCC2C1 (stereo not drawn)	-7.3	-16.9	-15.4%	-25.1	-1.95	2.85
COC(=O)c1cccnc1C#N	2.2	-0.95	2.9%	-5.95	0.55	0.4
OC(c1ccncc1)(c1ccc(Cl)cc1)c1cccs1 (stereo not drawn)	6.35	11.2	6.95%	-5.2	21.4	7.7
Cn1cnc([N+](=O)[O-])c1Sc1ccccc1C(=O)O	-2.7	-0.15	-23.1%	23.6	-0.35	-12.1
O=C1CN(c2ccccc2)CC(=O)N2C(c3ccccc3)CCCN12 (stereo not drawn)	22.3	1.65	-6.05%	26.2	24.4	3.35
CN1CCN(C2CCCc3ccccc3C2O)CC1 (stereo not drawn)	-0.75	13.6	-15.7%	-25.1	1.3	0.2
Cc1nc2n(c1C(N)=O)CCS2	5.15	-5.65	-5%	-55.8	-10.7	-10.7
CC(NS(=O)(=O)c1cccc(C(=O)O)c1)c1ccccc1 (stereo not drawn)	10.3	-14.5	0.3%	-38.4	3.25	-0.05
CSc1nc2c(N)ncnc2n1C	11.4	1.4	9.55%	27.7	8.15	36.8
N#CCc1ccccc1S(=O)(=O)O	13.3	-0.75	-3.45%	-9.75	5.05	0.25

Compound	growth inhibition [1] [%]	growth inhibition [2] [%]	growth inhibition [3]	growth inhibition [4] [%]	growth inhibition [5] [%]	growth inhibition [6] [%]
Cc1ccccc1OCC1COCN(Cc2ccccc2)CO1 (stereo not drawn)	18.8	21.2	28.1%	20.6	6.95	32.9
Brc1c(NC2=NCCN2)ccc2nccnc12	6.2	5.1	-24%	-6.45	-22.1	-56.9
N#C[C@H](c1nc2ccccc2s1)c1nc2ccccc2nc1Cl	4.95	6.85	22.4%	1.45	5.15	5.25
CC(=O)Nc1ccc(S(=O)(=O)SC(F)(F)F)cc1	0.8	7.25	17.4%	24.7	8.85	13.7
CCCNC(=O)C1C(=O)C(=O)N(CCC)C1=O (stereo not drawn)	7.8	4.45	4.1%	-4.5	-3.9	4.05
Nc1nc2nsnc2nc1N	1.9	12.3	13.6%	-57.9	1.2	23.9
NC(=O)/N=N/C(N)=O	10.8	-1.05	13.6%	15.2	21.1	27.7
C/C=C/Sc1ccccc1C(=O)O	-14.3	-19.4	-9.55%	-18.9	-22.6	-34
N#Cc1c(-c2ccccc2)c(-c2ccccc2)cc2c(=O)c3ccc(Cl)cc3[nH]c12	-27.3	3.25	-2.9%	12.4	7.2	2.4
CN(C)C=Nc1ccc(F)cc1	-16.1	-5.6	-11.4%	-20.1	-1.8	-2.1
CC(C)(C#N)OC(=O)Nc1cccc(Cl)c1	5.55	-5.6	3.75%	-35.1	-30.6	-26.8
CCCCCC1OCC(C)(C)C(C(C)C)O1 (stereo not drawn)	-0.2	-23.9	-12.7%	0.95	-13.6	8.55
Cc1nc2c(=O)[nH]c(=O)[nH]c2[nH]c1=O	-20.4	-12.2	-24.6%	-50.5	2.55	-16.4
C=CNC(=O)NC(=O)CSc1nnc(-c2ccccc2NC(=O)C(F)(F)F)c(=O)[nH]1	5.7	-4.95	-4%	14.9	30.9	5.4
C[N+]1=CN(c2ccc(Cl)cc2)Cc2cc(Cl)ccc21	31.1	-12.1	25.6%	13.4	40.1	34
CC1(C)N=C(c2ccccc2)SC1(C)C	-13.6	-12.2	-21.8%	-49.4	1.65	-36.5
CCN(CC)c1ccccc1C	21.1	9.9	-5.2%	-4.95	2.25	-0.2
COc1ccc(C(=O)c2ccc(OC)cc2OC)cc1	-4.15	1.7	21.4%	-23.1	3.05	1.3
C=C1CC/C=C(\C)CCC2C1CC2(C)C (stereo not drawn)	-5.1	-17.1	1.9%	12.2	21.1	10.9
